Measurements: PubChem BioAssay
Several values for one entry are separate records, joined by “and”; a condition that tells them apart may be missing. Equal entries are not always repeated. Some structures have more than one record in an assay (separate samples or runs), and their calls can disagree. Activity calls are given as the source filed them.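 How the source made its calls, unless noted: active means compounds that lower viability of the colon cancer cells in the luminescence readout, with no numeric limit stated; inactive means the rest.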

Columns and labels:
[1] = Wnt pathway potentiators raising nuclear beta-catenin – imaging, WNT3A-conditioned medium, mouse C2C12, NPC library, primary screen (AID 1117326; in the data active means nuclear beta-catenin stimulation mostly above about 4.2%, no sharp cut-off; inactive means mostly below about 10%; further: reference of the scale not given here); conditions: stronger effect = higher value
[2] = stimulators of insulin release from INS-1E, primary screen, cell-based, 5 mM glucose, NPC library (AID 1117329;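 active means compound raises insulin release from rat beta cells at 5 mM glucose, no numeric limit stated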; further: reference of the scale not given here); conditions: rat INS-1E insulin secretion, at 10 µM, stronger effect = higher value
[3] = growth inhibition of GSK3B-pretreated HCT116 cells – cell-based, CellTiter-Glo, 0.2 to 20 µM (AID 1117336;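 active means compounds lowering colon cancer cell viability after pretreatment blocking the GSK3B kinase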); conditions: HCT116 viability after GSK3B inhibitor, at 20 µM, stronger effect = higher value
[4] = inhibition of endothelial tube formation, primary screen, imaging, VEGF stimulated, CD31 staining, tube area, NPC library (AID 1117340;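 active means compound that reduces growth-factor-driven endothelial tube area in a mixed cell culture, no cutoff stated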); conditions: VEGF-stimulated ADSC/ECFC co-culture, at 10 µM, stronger effect = higher value
[5] = GLP1 release stimulators, primary, NCI-H716, NPC library (AID 1117341;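 active means compound raises GLP1 secretion from the human gut endocrine cells, with no numeric limit stated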; further: reference of the scale not given here); conditions: NCI-H716 cells, at 10 µM, stronger effect = higher value
[6] = HCT116 colon cancer cell growth inhibition, primary screen, CellTiter-Glo luminescence, NPC library (AID 1117342;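 active means compounds that lower survival of HCT116 colon cancer cells in the luminescence readout, no numeric limit stated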); conditions: at 20 µM (top of the series)
[7] = reduced SW480 viability measured with CellTiter-Glo, NPC library, primary (AID 1117343); conditions: CellTiter-Glo luminescence; at 20 µM (top of the series)
[8] = NPC library primary testing for decreased DLD-1 cell viability via CellTiter-Glo (AID 1117346;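 active means compounds that lower survival of DLD-1 colon cancer cells in the luminescence readout, no cutoff given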); conditions: DLD-1 viability, CellTiter-Glo luminescence; at 20 µM (top of the series)

SMILES	nuclear beta-catenin stimulation ([1]; at 10 µM)	nuclear beta-catenin stimulation ([1]; stimulation, at 2 µM)	insulin secretion stimulation [2]	viability decrease [3]	tube area decrease [4]	GLP1 secretion stimulation [5]	inhibition of viability [6]	viability decrease (inhibition) [7]	viability decrease (inhibition) [8]
COc1cc(OC)nc(O[C@H](C(=O)O)C(OC)(c2ccccc2)c2ccccc2)n1	2.7% (inactive)	-0.4%	1% (inactive)	1.1% (inactive)	-16.9% (inactive)	3.3% (inactive)	1.2% (inactive)	6.1% (inactive)	2.4% (inactive)
C/C=C(/C(=C/C)c1ccc(OC(C)=O)cc1)c1ccc(OC(C)=O)cc1	18.1% (inactive)	2.9%	1.65% (inactive)	108% (active)	65.4% (active)	11.9% (inactive)	108% (active)	129% (active)	97.2% (active)
O=C(O)CNC(=O)c1ccccc1I	-0.5% (inactive)	1.7%	0.3% (inactive)	16% (inactive)	5.3% (inactive)	0.7% (inactive)	4.1% (inactive)	10.4% (inactive)	-17.7% (inactive)
C/C(=N\O)c1ccc(OCC(=O)N2CCCCC2)cc1	0.1% (inactive)	-1.1%	3.05% (inactive)	17.3% (inactive)	-6.2% (inactive)	0.1% (inactive)	13.8% (inactive)	-2.5% (inactive)	-0.4% (inactive)
OC[C@@H](O)[C@H](O)[C@H](O)[C@@H](O)CO	0.7% (inactive) and 2.5% (inactive)	-0.3% and 1%	0.1% (inactive) and 1.8% (inactive)	-25.2% (inactive) and 11.4% (inactive)	3.7% (inactive) and 50.5% (active)	0.3% (inactive) and -1.2% (inactive)	-3.33% (inactive) and -2.5% (inactive)	4.1% (inactive) and 1.5% (inactive)	-1.5% (inactive) and -4.9% (inactive)
CC(=O)N(CC(=O)N(C)C)c1ccccc1	-1.1% (inactive)	3.8%	-0.5% (inactive)	-5.9% (inactive)	3.9% (inactive)	-1.1% (inactive)	-4.93% (inactive)	36.7% (inactive)	-21.1% (inactive)
NC(=O)C(=O)N/N=C/c1ccc([N+](=O)[O-])o1	4.5% (inactive)	1.5%	-3.3% (inactive)	17.6% (inactive)	28.8% (inactive)	-1.5% (inactive)	0.3% (inactive)	89.2% (active)	23.6% (inactive)
COc1ccc(S(=O)(=O)N2c3ccc(Cl)cc3[C@@](O)(c3ccccc3Cl)[C@H]2C(=O)N2CCC[C@@H]2C(N)=O)cc1OC	0.6% (inactive)	-0.8%	2.35% (inactive)	47.7% (inactive)	-23.5% (inactive)	-0.7% (inactive)	34% (inactive)	0.4% (inactive)	4.6% (inactive)
COC(=O)c1cc(Cl)ccc1OC	-0.1% (inactive)	-1.6%	1.5% (inactive)	1.2% (inactive)	-13.8% (inactive)	2.6% (inactive)	8.2% (inactive)	-4.7% (inactive)	0.3% (inactive)
COc1cc(C(=S)N2CCOCC2)cc(OC)c1OC	-0.6% (inactive)	2%	1.5% (inactive)	-0.85% (inactive)	-15.3% (inactive)	-0.3% (inactive)	-1.2% (inactive)	9.6% (inactive)	1.7% (inactive)
CC1(C)OC[C@@H]2O[C@@]3(C(=O)O)OC(C)(C)O[C@H]3[C@@H]2O1	-1.7% (inactive)	-0.3%	4.8% (inactive)	-3% (inactive)	-12.4% (inactive)	-3.6% (inactive)	-1.6% (inactive)	26.9% (inactive)	0.3% (inactive)
CCOC(=O)c1cccc(N)c1	-0.3% (inactive)	-1.1%	1.3% (inactive)	4.6% (inactive)	-29.7% (inactive)	-4.7% (inactive)	-7.9% (inactive)	35.4% (inactive)	4.45% (inactive)
NC(CSCC(=O)O)C(=O)O (stereo not given)	0.1% (inactive)	1.5%	-0.7% (inactive)	-2.5% (inactive)	18.6% (inactive)	-2.3% (inactive)	0.7% (inactive)	0.9% (inactive)	-5.3% (inactive)
CC(C)(Oc1ccc(Cl)cc1)C(=O)OCCCOC(=O)C(C)(C)Oc1ccc(Cl)cc1	0.7% (inactive)	2.2%	0.5% (inactive)	11% (inactive)	2.3% (inactive)	-0.1% (inactive)	5.6% (inactive)	8.9% (inactive)	4% (inactive)
N#C[C@H]1C[C@H]2C[C@@H]2N1C(=O)[C@@H](N)C12CC3CC(CC(O)(C3)C1)C2	0.4% (inactive)	1.1%	-2% (inactive)	-4.75% (inactive)	2.7% (inactive)	1.4% (inactive)	-5.3% (inactive)	9.8% (inactive)	6.25% (inactive)
